A short description of assay [1]: Nuclear factor erythroid 2-related factor 2/antioxidant responsive element (Nrf2/ARE) small molecule agonists: qHTS cell viability counter screen in human keratinocytes (AID 1919968; active = well fitted cell-killing curve with a large enough effect in the repeat runs; note: nearly all actives have a fitted effect of over 55% in size; note: potency is the fitted concentration of half-maximal effect). A digest of the protocol: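 Cells of the KeratinoSens line were plated at 1,500 per well and left for 5 h before compound transfer from DMSO stocks. After a 23 h incubation (37 C, 5% CO2), CellTiter-Fluor was added. Signal was taken as fluorescence intensity 1 h later.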
For orientation: In qHTS, concentration-response curves come from the screen itself.

Assay [2] can be described thus: Nuclear factor erythroid 2-related factor 2/antioxidant responsive element (Nrf2/ARE) small molecule agonists: luciferase reporter gene qHTS assay in human keratinocytes (AID 1919969; note: nearly all actives have a fitted effect of over 35% in size; note: potency is the fitted concentration of half-maximal effect). (In general: Reporter assays use an easily measured gene product as a stand-in for the process of interest.)
A short description of assay [3]: G protein-coupled receptor (GPCR) small molecule agonists, calcium flux assay: HEK293 wild type cell line counter screen (AID 1920065). A digest of the protocol:
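Tox21 10K compounds, 15 concentrations each in triplicate, pin-transferred in DMSO onto dye-loaded cells; kinetic read at 480/540 nm for 3 min, 1 s intervals.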
On the technique in general: Calcium flux is commonly read through the fluorescence of an indicator in the cells.

The nature of assay [4]: p53 small molecule agonists, cell-based qHTS assay with human liver microsomes (AID 1963577).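 Note: p53 response element beta-lactamase reporter cells with liver microsomes plus NADPH.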 Put shortly:
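16 h, 37 C exposure of p53RE-bla cells to compounds with human liver microsomes and NADPH (0.5 mg/mL final each); detection via LiveBLAzer mixture, 2 h dark at room temperature.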

Assay [5] is described as follows: p53 small molecule agonists, cell-based qHTS assay with rat liver microsomes (AID 1963578). A digest of the protocol:
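With rat liver microsomes and NADPH present (0.5 mg/mL final each), p53RE-bla cells are treated with compound for 16 h at 37 C. LiveBLAzer detection mixture is then applied for 2 h at room temperature in the dark.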

Assay [6] is described as follows: p53 small molecule agonists, cell-based qHTS assay with human liver microsomes: qHTS cell viability counter screen (AID 1963579). Note: nearly all actives have a fitted effect of over 45% in size. Put shortly: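 In this multiplexed counter screen, the reporter plates were subsequently treated with CellTiter-Glo so that cell viability, reflected by luminescence, could be recorded for p53RE-bla cells dosed 16 h with compounds under microsomal activation (HLM and NADPH).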

Assay [7] can be described thus: p53 small molecule agonists, cell-based qHTS assay with rat liver microsomes: qHTS cell viability counter screen (AID 1963580). Note: nearly all actives have a fitted effect of over 45% in size. A digest of the protocol: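 Cytotoxicity counter screen: intracellular ATP read by CellTiter-Glo luminescence in the p53 reporter wells. HCT-116 p53RE-bla cells were treated for 16 h at 37 C alongside rat liver microsomes and NADPH, each 0.5 mg/mL final.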

Assay [8] can be described thus: p53 small molecule agonists, cell-based qHTS assay: qHTS cell viability counter screen (AID 1963581). Note: nearly all actives have a fitted effect of over 45% in size. A digest of the protocol:
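ATP content measured by luminescence in HCT-116 p53RE-bla cells treated 16 h at 37 C, same wells as the reporter screen.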

Assay [9] in a line: p53 small molecule agonists, cell-based qHTS assay (AID 1963582; active = well fitted activation curve with a large enough effect in the signal ratio in the repeat runs, not every such curve was filed as active; the % refers to the signal ratio). Put shortly:
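16 h compound exposure (37 C) of p53 response element–bla cells, preceded by 5 h recovery at 37 C/5% CO2; read-out via LiveBLAzer B/G FRET substrate, 2 h RT, fluorescence intensity.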

In assay [10] the target is 5-hydroxytryptamine receptor 2A (Homo sapiens) (UniProt P28223). In words: 5-hydroxytryptamine receptor 2A (HTR2A) small molecule antagonists, cell-based qHTS assay (AID 1963586). Note: nearly all actives have a fitted effect of over 45% in size. A digest of the protocol:
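CHO cells stably expressing human HTR2A were plated for 18 h at 37 C, then loaded with calcium dye for 1 h. Compounds were preincubated 5 min at room temperature before DOI (4 nM solution) was added. Kinetic fluorescence was read for 3 min.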

The target is the same in assay [11]. Description: 5-hydroxytryptamine receptor 2A (HTR2A) small molecule agonists, cell-based qHTS assay (AID 1963587). Note: nearly all actives have a fitted effect of over 30% in size. A digest of the protocol:
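Kinetic calcium-flux fluorescence (2 min, 1 sec intervals) after compound addition in agonist mode. HTR2A-CHO cells were cultured 18 h, then dye-loaded 1 h at 37 C.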

Assay [12] addresses Muscarinic acetylcholine receptor M1 (Homo sapiens) (UniProt P11229). Description: Cholinergic receptor muscarinic 1 (CHRM1) small molecule antagonists, cell-based qHTS assay (AID 1963588). Note: nearly all actives have a fitted effect of over 40% in size. A digest of the protocol: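 Compounds were tested at 15 concentrations in three independent runs. Dye-loaded CHRM1-CHO cells were exposed 5 min at room temperature before stimulation by acetylcholine added at 50nM. Intracellular calcium was read kinetically on FDSS for 3 min.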

Assay [13] has the same target. In words: Cholinergic receptor muscarinic 1 (CHRM1) small molecule agonists, cell-based qHTS assay (AID 1963589). Note: nearly all actives have a fitted effect of over 35% in size. Put shortly:
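Homogeneous fluorescence calcium flux, agonist mode. Human M1-expressing CHO cells; compound dosed at 15 concentrations, three independent runs; signal sampled every 1 sec.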

Assay [14] can be described thus: cAMP Responsive Elements (CRE) small molecule antagonists, cell-based qHTS assay (AID 1963591; active = well fitted inhibition curve with a large enough effect in the signal ratio in the repeat runs, not every such curve was filed as active; the % refers to the signal ratio). Put shortly: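 First, CRE-bla HEK293T cells settled 18 h at 37 C. Next, compound and 0.25 uM final NKH477 were applied for 3 h. Last, LiveBLAzer B/G substrate was loaded for 2 h at room temperature.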
Assay [15] concerns the target Beta-2 adrenergic receptor (Homo sapiens) (UniProt P07550). In words: Adrenergic beta2 receptor (ADRB2) small molecule antagonists, cell-based qHTS assay (AID 1963592). Note: series mostly up to about 92 µM; nearly all actives have a fitted effect of over 50% in size. A digest of the protocol:
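Assay format: CHO-ADRB2 cells, 18-20hr seeding at 37C/5% CO2, then compound plus 1nM isoproterenol agonist mix for 0.5hr RT. Homogeneous time-resolved fluorescence cAMP detection after 1hr, expressed as 665/615 nm ratio.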

For assay [16] the target is unchanged. Description: Adrenergic beta2 receptor (ADRB2) small molecule agonists, cell-based qHTS assay (AID 1963593).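 Note: CHO cells stably overexpressing human ADRB2.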 A digest of the protocol:
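CHO cells stably over-expressing ADRB2 were plated overnight at 37C, then dosed with compounds plus a stimulation mix containing 100uM IBMX and 25uM Ro-20-1724 for 0.5hr at room temperature. cAMP was measured by HTRF competition, 1hr.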

The target of assay [17] is D(2) dopamine receptor (Homo sapiens) (UniProt P14416). Description: Dopamine D2 receptor (DRD2) small molecule agonists, cell-based qHTS assay (AID 1963594). Note: nearly all actives have a fitted effect of over 35% in size. Put shortly: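 cAMP accumulation in DRD2-HEK293 cells measured by HTRF after 1 h detection; compounds added 10 min before NKH477 (200nM […]) forskolin-analogue stimulation, 30 min at room temperature, with Ro20-1724 present at 0.1 mM final.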
D(2) dopamine receptor (Homo sapiens), sequence (P14416 whole entry, looked up): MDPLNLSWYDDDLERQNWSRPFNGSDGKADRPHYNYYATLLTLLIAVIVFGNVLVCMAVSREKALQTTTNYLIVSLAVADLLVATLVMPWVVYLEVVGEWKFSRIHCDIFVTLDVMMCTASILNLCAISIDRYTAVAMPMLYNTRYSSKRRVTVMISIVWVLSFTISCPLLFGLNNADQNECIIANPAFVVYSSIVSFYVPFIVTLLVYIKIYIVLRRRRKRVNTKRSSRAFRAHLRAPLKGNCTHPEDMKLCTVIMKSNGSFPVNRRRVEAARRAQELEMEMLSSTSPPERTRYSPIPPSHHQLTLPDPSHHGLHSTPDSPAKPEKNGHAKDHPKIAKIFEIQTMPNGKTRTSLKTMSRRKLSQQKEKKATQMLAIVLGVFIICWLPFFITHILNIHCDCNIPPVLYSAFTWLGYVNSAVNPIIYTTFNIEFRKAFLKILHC

The target is the same in assay [18]. In words: Dopamine D2 receptor (DRD2) small molecule antagonists, cell-based qHTS assay (AID 1963595; active = well fitted inhibition curve with a large enough effect in the signal ratio in the repeat runs, with a control signal flat; the % refers to the signal ratio). A digest of the protocol: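 Antagonist mode in DRD2-HEK293 cells: after compound addition with 0.1 mM Ro20-1724, cells received quinpirole (12 nM) and NKH477 (200 nM) for 30 min at room temperature; HTRF cAMP read after 1 h detection.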
Assay [19] in a line: cAMP Responsive Elements (CRE) small molecule agonists, cell-based qHTS assay (AID 1963590). Put shortly: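 HEK 293T cells stably bearing CRE-bla were plated at 2,000 cells per well and rested 18 h. Compounds, positive controls or DMSO were added for 3 h at 37 C. LiveBLAzer B/G substrate was then loaded for 2 h at room temperature.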
The target in assay [20] is Gonadotropin-releasing hormone receptor (Homo sapiens) (UniProt P30968). Description: Human gonadotropin-releasing hormone receptor (GnRHR) small molecule agonists, calcium flux assay in GnRHR-HEK293 cells (AID 1920063). Note: nearly all actives have a fitted effect of over 35% in size. Put shortly: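 Compounds dissolved in DMSO are pin-transferred onto dye-loaded GnRHR-HEK293 cells, which were seeded 18 h before at 37 C/5% CO2. Calcium signal is read as fluorescence intensity at 1 s intervals for 3 min.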
Gonadotropin-releasing hormone receptor (Homo sapiens), sequence (P30968 whole entry, looked up): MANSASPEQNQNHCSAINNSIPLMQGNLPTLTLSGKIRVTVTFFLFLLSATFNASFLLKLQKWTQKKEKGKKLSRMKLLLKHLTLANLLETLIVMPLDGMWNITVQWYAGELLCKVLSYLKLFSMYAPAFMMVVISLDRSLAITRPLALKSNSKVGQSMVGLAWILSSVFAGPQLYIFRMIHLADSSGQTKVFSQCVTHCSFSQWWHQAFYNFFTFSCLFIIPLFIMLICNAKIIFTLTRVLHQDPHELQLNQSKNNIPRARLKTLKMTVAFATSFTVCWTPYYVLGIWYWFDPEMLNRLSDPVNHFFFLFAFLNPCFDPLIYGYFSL

Values joined by “and” are separate entries in the source; they are usually repeats but may differ in a detail not shown here. Equal entries are not always repeated. Unmarked numbers belong to inactive results. Records with an inconclusive call do not appear. Active and inactive are the calls of the source. Unless noted, calls come from the whole dose curve.
% is set by controls: 0 for no effect and ±100 for the full control effect.

Beta-2 adrenergic receptor (Homo sapiens), sequence (P07550 whole entry, looked up): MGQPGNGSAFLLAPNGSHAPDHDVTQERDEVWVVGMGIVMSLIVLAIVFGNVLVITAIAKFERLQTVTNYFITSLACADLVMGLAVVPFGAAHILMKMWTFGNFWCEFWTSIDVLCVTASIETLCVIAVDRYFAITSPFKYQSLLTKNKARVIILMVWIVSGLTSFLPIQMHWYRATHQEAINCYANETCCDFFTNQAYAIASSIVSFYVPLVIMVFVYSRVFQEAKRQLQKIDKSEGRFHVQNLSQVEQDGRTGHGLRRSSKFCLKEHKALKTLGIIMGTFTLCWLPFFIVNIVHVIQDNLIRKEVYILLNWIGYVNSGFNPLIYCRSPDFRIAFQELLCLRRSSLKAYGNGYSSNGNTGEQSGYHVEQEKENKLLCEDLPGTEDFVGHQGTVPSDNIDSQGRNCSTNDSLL
5-hydroxytryptamine receptor 2A (Homo sapiens), sequence (P28223 whole entry, looked up): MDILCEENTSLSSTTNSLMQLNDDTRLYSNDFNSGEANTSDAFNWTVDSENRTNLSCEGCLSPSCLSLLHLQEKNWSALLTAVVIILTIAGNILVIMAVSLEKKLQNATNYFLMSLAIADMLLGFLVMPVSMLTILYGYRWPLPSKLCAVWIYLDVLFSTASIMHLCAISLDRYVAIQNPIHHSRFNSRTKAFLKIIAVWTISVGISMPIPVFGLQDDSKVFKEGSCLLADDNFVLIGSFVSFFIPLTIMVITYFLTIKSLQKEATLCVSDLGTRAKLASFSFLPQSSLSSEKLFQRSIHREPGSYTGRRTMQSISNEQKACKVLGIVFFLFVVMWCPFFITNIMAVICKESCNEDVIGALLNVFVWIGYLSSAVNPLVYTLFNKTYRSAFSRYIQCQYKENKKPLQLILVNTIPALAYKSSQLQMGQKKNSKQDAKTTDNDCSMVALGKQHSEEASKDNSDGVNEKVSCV
Muscarinic acetylcholine receptor M1 (Homo sapiens), sequence (P11229 whole entry, looked up): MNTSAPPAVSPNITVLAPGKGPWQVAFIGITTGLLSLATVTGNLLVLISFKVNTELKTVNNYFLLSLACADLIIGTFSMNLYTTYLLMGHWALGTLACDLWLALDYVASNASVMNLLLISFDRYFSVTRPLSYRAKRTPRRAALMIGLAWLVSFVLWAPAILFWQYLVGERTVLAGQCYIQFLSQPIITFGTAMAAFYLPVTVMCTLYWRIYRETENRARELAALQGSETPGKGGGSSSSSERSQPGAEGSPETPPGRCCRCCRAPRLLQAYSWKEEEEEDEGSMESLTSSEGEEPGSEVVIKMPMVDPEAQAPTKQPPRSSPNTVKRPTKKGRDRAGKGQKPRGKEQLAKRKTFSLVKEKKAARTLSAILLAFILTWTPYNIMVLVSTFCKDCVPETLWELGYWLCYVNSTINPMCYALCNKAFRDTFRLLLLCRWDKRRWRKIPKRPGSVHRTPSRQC

Regarding `Cc1ncc(CSSCc2cnc(C)c(O)c2CO)c(CO)c1O`, the Potency result in [1], in assay [2], in assay [3], in assay [4], in assay [5] and in [6] was “inactive” throughout. The Potency entry in assay [7], in [8], in [9], in assay [10], in assay [11] and in [12] was “inactive” each time. Further, the Potency result in assay [13], in [14], in assay [15], in assay [16], in assay [17] and in assay [18] was “inactive” throughout.
Take `NC(=S)Nc1cccc2ccccc12`: the activity change, negative = cytotoxicity in assay [1] is -1.52% [at 8.39 µM]; in assay [6], 3.12% [at 5.99 µM]; in [7], 8.96% [at 5.99 µM]; in assay [8] it was 19.8% [at 5.99 µM]. The activity, positive = activation in assay [2] is -4.89% [at 8.39 µM]. Further, the activation in assay [3] was -0.659% [at 5.23 µM]; in assay [4] it was 6% [at 5.99 µM]; in assay [5], 0.459% [at 5.99 µM]; in assay [9], -2.75% [at 5.99 µM]; in [11], 1.75% [at 7.02 µM]; in assay [13], 0.152% [at 6.97 µM]. Also, the activation in [19] is -1.04% [at 8.39 µM]; in [17], 2.03% [at 8.39 µM]. For the same compound, the activity, negative = inhibition in assay [10] was 12.8% [at 5.62 µM]; in assay [12], -5.9% [at 5.58 µM]. Further, the activity change, negative = inhibition in assay [14] is 1.21% [at 8.39 µM]; in [15] it was -15.5% [at 8.39 µM]; in assay [18], -0.294% [at 8.38 µM].
Turning to `O=C(O)c1ccccc1[N+](=O)[O-]`, the Potency result in assay [1], in assay [2], in assay [3], in [4], in [5] and in assay [6] was “inactive” in each case. In addition, the Potency entry in assay [7], in assay [8], in assay [9], in assay [10], in [11] and in assay [12] was “inactive” in each case. Also, the Potency entry in [13], in [19], in assay [15], in assay [17] and in assay [18] was “inactive” in each case.
Regarding `OC[C@H]1O[C@@H]2O[C@H]3[C@H](O)[C@@H](O)[C@@H](O[C@H]4[C@H](O)[C@@H](O)[C@@H](O[C@H]5[C@H](O)[C@@H](O)[C@@H](O[C@H]6[C@H](O)[C@@H](O)[C@@H](O[C@H]7[C@H](O)[C@@H](O)[C@@H](O[C@H]1[C@H](O)[C@H]2O)O[C@@H]7CO)O[C@@H]6CO)O[C@@H]5CO)O[C@@H]4CO)O[C@@H]3CO`, the Potency result in assay [1], in assay [2], in assay [20], in assay [3], in [6] and in assay [7] was “inactive” throughout. Besides, the Potency result in [8], in assay [19], in assay [14], in [15], in [16] and in assay [18] was “inactive” in each case.
Regarding `S=C(NC1CCCCC1)NC1CCCCC1`, the Potency is 26.8 µM (active) and 24.3 µM (active) in [1]; 15.1 µM (active) in [2]. The Potency result in assay [20], in assay [3], in assay [6], in assay [7], in assay [8] and in assay [10] was “inactive” throughout. In addition, the Potency result in assay [11], in [12], in assay [19], in assay [14], in assay [15] and in [16] was “inactive” each time. In addition, the Potency result in [17] and in assay [18] was “inactive” each time.
`O=S1(=O)OC(c2ccc(O)cc2)(c2ccc(O)cc2)c2ccccc21`: in assay [1], the Potency was 24.3 µM (active). Further, the Potency entry in [2], in assay [20], in assay [3], in [6], in assay [7] and in [8] was “inactive” in each case. The Potency result in [10], in assay [11], in [12], in assay [19], in assay [14] and in [15] was “inactive” in each case. For the same compound, the Potency result in assay [16], in assay [17] and in assay [18] was “inactive” throughout.
Turning to `CCCCCCCCCCCCCCC(=O)O`, the Potency entry in [1], in assay [2], in [3], in [4], in assay [5] and in assay [6] was “inactive” each time. Also, the Potency result in assay [7], in assay [8], in assay [9], in assay [10], in [11] and in assay [12] was “inactive” throughout. Further, the Potency entry in assay [13], in assay [19], in assay [14], in assay [15], in [17] and in [18] was “inactive” in each case.

The values above are taken from PubChem BioAssay (Tox21).
